Screens (PubChem)
An excerpt weighted towards active compounds, which were near 6.8% of everything screened.
Pf Dd2 growth: P. falciparum Dd2 growth inhibitors, primary screen, SYBR Green fluorescence, single dose replicates. 72 h; active compounds read low. activity change, % at 10 µM. hit rate 2.3% among 94,000; in the data active = activity change below about -80%; inconclusive = no clear call, values can overlap the other calls
C diff growth: C. difficile growth inhibitors, primary screen, HTS. hit rate 0.25% among 86,000. Clostridium difficile clinical isolate growth, OD600, 24 h; active compounds read low. growth activity, negative = inhibition, % at 16 µg/mL (by protocol);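 active = mean growth activity at or below -80% and every replicate also at or below -80%; inconclusive = mean at or below -80% but some replicate above -80%; inactive = mean growth activity above -80%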;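 also: 0% = DMSO wells and -100% = levofloxacin 16 µg/mL wells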
T cruzi growth-1: T. cruzi intracellular proliferation inhibitors, primary screen, cell-based, beta-gal Tulahuen parasites, NIH3T3 host, luminescence; inhibition, % at 8.34 µM; T. cruzi beta-gal in NIH3T3, GalScreen luminescence, 90 h; hit rate 5.9% among 77,000; AID 624255, 2012;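 active = mean inhibition above about 93%, with at least 55% of replicates each passing it, limit read from the data, passing the limit was not always enough; inconclusive = only one of those two conditions holds; inactive = neither condition holds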
T cruzi growth-2: T. cruzi intracellular proliferation inhibitors, confirmation, cell-based, NIH3T3 host, beta-gal parasite, luminescence, cherry-pick. shares compounds with T cruzi growth-1. T. cruzi beta-gal in NIH3T3, GalScreen luminescence, 90 h. inhibition, % at 8.35 µM. hit rate 72% among 5,600. AID 651739, 2012;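 active = mean replicate inhibition above about 95% and at least 55% of replicates individually reaching it, limit read from the data; inconclusive = only one of the two criteria is met; inactive = neither criterion is met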
T cruzi growth-3: inhibitors of intracellular T. cruzi replication, confirmation, NIH3T3 host cells, beta-gal parasites, cherry-pick, set 2; hit rate 21% among 5,600; T. cruzi beta-gal in NIH3T3, GalScreen luminescence, 90 h; inhibition, % at 2.09 µM; shares compounds with T cruzi growth-1;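 active = mean inhibition above about 95%, with at least 55% of replicates also reaching it, limit read from the data; inconclusive = meets just one of the two conditions; inactive = meets neither condition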;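 also: plate controls were neutral control median for no effect and positive control median for full effect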
NIH3T3 tox: cytotoxicity in mouse NIH/3T3 fibroblasts, confirmation, cytotoxicity control for T. cruzi proliferation inhibitor project, cell-based, cherry-pick, single point | shares compounds with T cruzi growth-1 | NIH/3T3 viability, CellTiter-Glo ATP luminescence, 90 h | cytotoxicity (signal decrease), % at 8.35 µM | hit rate 14% among 5,600 | AID 651742, 2012;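 active = mean signal decrease across replicates above about 35% based on untreated-well scatter, with enough replicates individually passing, limit read from the data; inconclusive = no rule stated though some were filed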;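 also: 0% = median of neutral control wells and 100% = median of positive control wells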
NIH3T3 tox 2: NIH/3T3 fibroblast cytotoxicity, confirmation, cytotoxicity control, cell-based, cherry-pick, single point, set 2 | shares compounds with T cruzi growth-1 | NIH/3T3 viability, CellTiter-Glo ATP luminescence, 90 h | inhibition, % at 24.9 µM | hit rate 56% among 5,600 | AID 651744, 2012;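 active = mean loss of cell viability signal at or above a set limit, and enough replicates individually reaching it; inconclusive = meets only the mean limit or only the replicate share; inactive = meets neither condition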;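 also: 0% = median of neutral control wells and 100% = median of positive control wells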
Starred values were filed as active, the others as inactive; ? = inconclusive; nt = no result shown.

SMILES | Pf Dd2 growth | C diff growth | T cruzi growth-1 | T cruzi growth-2 | T cruzi growth-3 | NIH3T3 tox | NIH3T3 tox 2
COc1ccc(S(=O)(=O)N2C[C@H](O)COC[C@@H]3O[C@H](CC(=O)NCc4ccc(Cl)c(Cl)c4)CC[C@H]32)cc1 | -11 | 2 | 144* | 71 | 20 | 24 | 64*
COc1ccc2c3c(n(C)c2c1)[C@H](CO)N(C(=O)Nc1ccc(F)cc1)CC31CN(C)C1 | -77 | -7 | nt | nt | nt | nt | nt
C[C@@H]1CN([C@@H](C)CO)C(=O)c2cc(NC(=O)Cc3ccccc3)ccc2O[C@@H](C)CCCCO[C@H]1CN(C)CC1CCCCC1 | -39 | 13 | 116* | 109* | 59 | 1 | 58*
COc1ccc(CN(C)C[C@@H]2Oc3ccc(NS(=O)(=O)c4ccc(C)cc4)cc3CC(=O)N([C@H](C)CO)C[C@H]2C)cc1 | 12 | -8 | 110* | 114* | 106* | 6 | 1
OC[C@H]1[C@@H](c2ccc(-c3ccc(F)cc3)cc2)[C@@H]2CN(CCC(F)(F)F)CCCCN12 | -79 | 25 | 94 | nt | nt | nt | nt
COc1ccccc1S(=O)(=O)N(C)C[C@@H]1Oc2cc(C#CCC(C)C)ccc2S(=O)(=O)N([C@@H](C)CO)C[C@@H]1C | -87* | 18 | ? | 103* | 107* | -3 | 56*
C[C@@H]1CN([C@@H](C)CO)S(=O)(=O)c2ccc(C#CC3CC3)cc2O[C@@H]1CN(C)Cc1ccccc1F | -3 | 28 | 77 | nt | nt | nt | nt
C[C@@H]1CN([C@@H](C)CO)S(=O)(=O)c2ccc(C#Cc3ccncc3)cc2O[C@H]1CN(C)S(=O)(=O)c1ccccc1 | -61 | -2 | 82 | nt | nt | nt | nt
CO[C@H]1CN(C)C(=O)c2cc(NC(=O)c3ccccc3F)ccc2OC[C@@H](C)NC[C@H]1C | 31 | nt | 20 | nt | nt | nt | nt
N#C[C@H]1[C@H](c2ccccc2-c2ccccc2F)[C@@H](CO)N1C(=O)C1CCOCC1 | -71 | 14 | nt | nt | nt | nt | nt
COc1cccc(S(=O)(=O)N(C)C[C@@H]2Oc3ncc(C#CCC(C)C)cc3C(=O)N([C@H](C)CO)C[C@@H]2C)c1 | -15 | -2 | -22 | nt | nt | nt | nt
CC=Cc1ccc2n(c1=O)C[C@@H]1[C@@H](CO)[C@H](C(=O)NC3Cc4ccccc4C3)N(CC3CCCC3)[C@H]21 (mixture of isomers) | 36 | 31 | nt | nt | nt | nt | nt
CCCC#Cc1ccc2c(c1)O[C@@H](CN(C)C(=O)c1ccccc1F)[C@@H](C)CN([C@H](C)CO)S2(=O)=O | -77 | 11 | 66 | nt | nt | nt | nt
COc1ccc(CN(C)C[C@H]2OCCCC[C@@H](C)Oc3ccc(NS(=O)(=O)c4ccccc4)cc3C(=O)N([C@H](C)CO)C[C@H]2C)cc1 | -55 | 1 | -18 | nt | nt | nt | nt
COCC#Cc1ccc([C@H]2[C@@H](CO)N3CCCCN(S(=O)(=O)c4ccccc4F)C[C@@H]23)cc1 | -24 | 4 | 107* | 106* | 73 | 7 | 20
COc1ccc(NC(=O)Nc2ccc3c(c2)C(=O)N([C@H](C)CO)C[C@H](C)[C@@H](CN(C)C(=O)Nc2ccc(C(F)(F)F)cc2)OCCCC[C@H](C)O3)cc1 | -90* | -2 | ? | 112* | 107* | 10 | 1
COc1ccccc1-c1cnc2c(c1)C(=O)N([C@H](C)CO)C[C@H](C)[C@@H](CN(C)Cc1cncnc1)O2 | 1 | 6 | -9 | nt | nt | nt | nt
O=C(N[C@H]1CC[C@@H](CCn2cc(C3(O)CCCC3)nn2)O[C@@H]1CO)C1CCCC1 | -3 | 1 | nt | nt | nt | nt | nt
COc1ccc(S(=O)(=O)N(C)C[C@H]2Oc3ccc(NS(=O)(=O)c4cccs4)cc3C(=O)N([C@@H](C)CO)C[C@H]2C)cc1 | -22 | -2 | 38 | nt | nt | nt | nt
CC(C)C#Cc1ccc([C@H]2[C@H]3CN(S(=O)(=O)Cc4ccccc4)CCCCN3[C@H]2CO)cc1 | -3 | -3 | 110* | 106* | 46 | 27 | 21
COc1ccc(NC(=O)N2CCCCN3[C@@H](CO)[C@H](c4ccc(C5=CCCC5)cc4)[C@@H]3C2)cc1 | -32 | -3 | 84 | nt | nt | nt | nt
CC(=O)N(C)C[C@H]1Oc2cc(C3=CCCC3)ccc2S(=O)(=O)N([C@H](C)CO)C[C@H]1C | nt | 7 | 0 | nt | nt | nt | nt
CN1c2ccc(-c3cccc(C#N)c3)cc2[C@@H]2[C@@H](CCN2C(=O)CC2CC2)[C@H]1CO | 8 | -9 | 96 | nt | nt | nt | nt
C[C@@H]1CN([C@H](C)CO)C(=O)c2cc(NC(=O)CCC(F)(F)F)ccc2O[C@H]1CN(C)Cc1ccc(-c2ccccc2)cc1 | -60 | -5 | 100 | nt | nt | nt | nt
CC(C)C#Cc1ccc2c(c1)O[C@H](CN(C)C(=O)c1ccccc1)[C@@H](C)CN([C@H](C)CO)S2(=O)=O | -65 | -2 | 115* | 105* | 61 | 0 | 30*
SMILES | Pf Dd2 growth | C diff growth | T cruzi growth-1 | T cruzi growth-2 | T cruzi growth-3 | NIH3T3 tox | NIH3T3 tox 2
C[C@@H]1CN([C@@H](C)CO)C(=O)c2cc(NC(=O)CCN3CCOCC3)ccc2O[C@@H]1CN(C)S(=O)(=O)c1cn(C)cn1 | 27 | 4 | 89 | nt | nt | nt | nt
O=C(C[C@@H]1CC[C@@H]2[C@H](COC[C@H](O)CN2Cc2nccs2)O1)NCc1ccc(Oc2ccccc2)cc1 | -19 | 8 | nt | nt | nt | nt | nt
O=C(Nc1ccc(F)cc1)N1CCCCN2[C@H](CO)[C@@H](c3ccc(-c4cccc(F)c4)cc3)[C@@H]2C1 | -7 | 61 | 84 | nt | nt | nt | nt
O=C(C[C@@H]1CC[C@@H]2[C@H](COC[C@H](O)CN2Cc2ccc(Oc3ccccc3)cc2)O1)Nc1nccs1 | -2 | 42 | 133* | 100* | 0 | -25 | 11
CC(C)NC(=O)N(C)C[C@H]1Oc2ncc(C#Cc3ccccc3F)cc2C(=O)N([C@@H](C)CO)C[C@H]1C | -54 | 3 | 92 | nt | nt | nt | nt
C[C@H]1CN([C@@H](C)CO)S(=O)(=O)c2ccc(C#Cc3ccccc3F)cc2O[C@@H]1CN(C)C(=O)Cc1ccccc1 | -70 | -14 | 121* | 106* | 107* | 12 | 103*
C[C@@H]1CN([C@H](C)CO)C(=O)c2cccc(NC(=O)Nc3ccc(C(F)(F)F)cc3)c2O[C@H]1CN(C)Cc1ccc(Cl)c(Cl)c1 | -16 | 27 | ? | 99* | 108* | 22 | 105*
